Experiment [1] in a line: qHTS of pediatric cancer cell lines to identify multiple opportunities for drug repurposing: Primary screen for A673 cells (AID 1347092). Also: nearly all actives have a fitted effect of over 45% in size. The method in brief: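 A673 cells (500-1,000 cells/well) were treated 48 hours at 37 degrees C with compounds at 11-point (0.78 nM to 46 µM) or 8-point (0.59 nM to 46 µM) dilutions. Viability read by CellTiter-Glo luminescence; concentration-response curves fitted.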

A short description of experiment [2]: qHTS of pediatric cancer cell lines to identify multiple opportunities for drug repurposing: Primary screen for BT-37 cells (AID 1347094). The method in brief:
(§1)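 Following a 5-hour attachment period, cells at 500-1,000/well received compounds and were cultured for 48 hours. CellTiter-Glo was added and luminescence read to estimate viable, metabolically active cells.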

Experiment [3] in a line: qHTS of pediatric cancer cell lines to identify multiple opportunities for drug repurposing: Primary screen for NB-EBc1 cells (AID 1347095). The method in brief: as §1
The nature of experiment [4]: qHTS of pediatric cancer cell lines to identify multiple opportunities for drug repurposing: Primary screen for U-2 OS cells (AID 1347096). Also: nearly all actives have a fitted effect of over 50% in size. The gist of the method: (§2)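 Cells (500-1,000/well) in growth media were settled 5 h at 37 degrees C, then given compounds for 48 h. Viability was read as CellTiter-Glo luminescence. Primary runs used MIPE at 11 points (0.78 nM-46 µM) and NPC at 8 points (0.59 nM-46 µM); follow-ups used 11 points.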

A short description of experiment [5]: qHTS of pediatric cancer cell lines to identify multiple opportunities for drug repurposing: Primary screen for Saos-2 cells (AID 1347097). Also: nearly all actives have a fitted effect of over 40% in size. The gist of the method: as §1
Experiment [6] is described as follows: qHTS of pediatric cancer cell lines to identify multiple opportunities for drug repurposing: Primary screen for LAN-5 cells (AID 1347100). The method in brief:
as §2

Experiment [7] is described as follows: qHTS of pediatric cancer cell lines to identify multiple opportunities for drug repurposing: Primary screen for BT-12 cells (AID 1347101). Also: nearly all actives have a fitted effect of over 25% in size. The method in brief:
(§3)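 Cells (500-1,000/well) rested 5 h, then received compounds for 48 h; metabolically active cells were measured by CellTiter-Glo luminescence. Final concentrations spanned up to 46 µM (MIPE, 11-point) or 0.59 nM-46 µM (NPC, 8-point) in primary screens, 11-point in follow-ups.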

Experiment [8] can be described thus: qHTS of pediatric cancer cell lines to identify multiple opportunities for drug repurposing: Primary screen for Rh18 cells (AID 1347102). Also: nearly all actives have a fitted effect of over 65% in size. The method in brief:
as §2

Experiment [9] in a line: qHTS of pediatric cancer cell lines to identify multiple opportunities for drug repurposing: Primary screen for RD cells (AID 1347104). Also: nearly all actives have a fitted effect of over 55% in size. The method in brief:
as §1

Experiment [10] is described as follows: qHTS of pediatric cancer cell lines to identify multiple opportunities for drug repurposing: Primary screen for MG 63 (6-TG R) cells (AID 1347105). Also: nearly all actives have a fitted effect of over 50% in size. The method in brief:
as §1

The nature of experiment [11]: qHTS of pediatric cancer cell lines to identify multiple opportunities for drug repurposing: Primary screen for control Hh wild type fibroblast cells (AID 1347106). Also: nearly all actives have a fitted effect of over 55% in size. The method in brief:
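Viability after 48 h compound treatment at 37C, 500-1,000 cells/well, read as ATP luminescence with CellTiter-Glo. Primary screens used 11-point (MIPE, 0.78 nM-46 µM) or 8-point (NPC, 0.59 nM-46 µM) final concentrations; follow-up screens used 11-point dilutions.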

The nature of experiment [12]: qHTS of pediatric cancer cell lines to identify multiple opportunities for drug repurposing: Primary screen for Rh30 cells (AID 1347107). Also: nearly all actives have a fitted effect of over 75% in size. The gist of the method: as §2
A short description of experiment [13]: qHTS of pediatric cancer cell lines to identify multiple opportunities for drug repurposing: Primary screen for Rh41 cells (AID 1347108). Also: nearly all actives have a fitted effect of over 70% in size. The method in brief: as §1
Experiment [14] in a line: qHTS of pediatric cancer cell lines to identify multiple opportunities for drug repurposing: Primary screen for NB1643 cells (AID 1347099). Also: nearly all actives have a fitted effect of over 50% in size. The gist of the method: as §1
Experiment [15] is described as follows: qHTS of pediatric cancer cell lines to identify multiple opportunities for drug repurposing: Primary screen for OHS-50 cells (AID 1347103). Also: nearly all actives have a fitted effect of over 40% in size. The gist of the method: as §3
The nature of experiment [16]: qHTS of pediatric cancer cell lines to identify multiple opportunities for drug repurposing: Primary screen for SK-N-SH cells (AID 1347098). Also: nearly all actives have a fitted effect of over 65% in size. The method in brief: as §3
The nature of experiment [17]: qHTS of pediatric cancer cell lines to identify multiple opportunities for drug repurposing: Confirmatory screen for A673 cells (AID 1347110).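 Also: cells exposed to compound for 48 h before the viability read; nearly all actives have a fitted effect of over 65% in size.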 The gist of the method:
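A673 cells at 500-1,000 cells/well were dosed 5 h after plating, in dilution series up to 46 uM final; primary runs used 8 or 11 points and confirmatory runs used 11 points. Viability was read by CellTiter-Glo luminescence after 48 h, against DMSO and 2.3 uM bortezomib controls.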

A short description of experiment [18]: qHTS of pediatric cancer cell lines to identify multiple opportunities for drug repurposing: Confirmatory screen for SK-N-MC cells (AID 1347111).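 Also: cells exposed to compound for 48 h before the readout; nearly all actives have a fitted effect of over 70% in size.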 The gist of the method:
(§4)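 Metabolically active cells were quantified by ATP-dependent luminescence (CellTiter-Glo, 15 min at room temperature) following 48 h treatment. Cells had been plated at 500-1,000 per well and settled for 5 h beforehand.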

Experiment [19] can be described thus: qHTS of pediatric cancer cell lines to identify multiple opportunities for drug repurposing: Confirmatory screen for NB1643 cells (AID 1347109). Also: nearly all actives have a fitted effect of over 45% in size. The method in brief: as §2
A short description of experiment [20]: qHTS of pediatric cancer cell lines to identify multiple opportunities for drug repurposing: Primary screen for SK-N-MC cells (AID 1347093). The method in brief:
as §4

The text below walks through data of PubChem BioAssay (NCATS).

Results filed as inconclusive are left out. Activity calls are given as the source filed them. Calls follow the shape of the dose curve; as a rule, active = well fitted curve in the direction sought with a large enough effect; inconclusive = small, poorly fitted or top-dose-only effect, or another doubt; inactive = no such curve, though single readings can be large; an effect the other way counts as inactive or inconclusive.
Potency is read from the fitted curve at half-maximal effect.

As to `CCCCCCCCCCCC(CC1OC(=O)C1CCCCCC)OC(=O)C(CC(C)C)NC=O` (stereo unspecified), the Potency entry in experiment [1], in [2], in experiment [4], in experiment [6], in experiment [7] and in experiment [8] was “inactive” each time. Further, the Potency entry in [9], in [10], in [11], in [12] and in experiment [13] was “inactive” in each case. The Potency in experiment [3] is 18700 nM (active); in experiment [5], 14800 nM (active).

In the case of `O=C(O)[C@H](CC(=O)N1C[C@@H]2CCCC[C@H]2C1)Cc1ccccc1`, the Potency entry in experiment [1], in [2], in experiment [3], in [4], in experiment [5] and in experiment [14] was “inactive” each time. Also, the Potency entry in experiment [6], in [7], in experiment [8], in [15], in [9] and in experiment [10] was “inactive” throughout. The Potency entry in experiment [11], in experiment [12] and in experiment [13] was “inactive” throughout.

Consider `CC(=O)NC(CS)C(=O)O` (stereo unspecified), for which the Potency result in experiment [1], in experiment [2], in experiment [3], in experiment [4], in experiment [5] and in experiment [16] was “inactive” in each case. Also, the Potency result in experiment [14], in experiment [6], in experiment [7], in [8], in experiment [15] and in experiment [9] was “inactive” throughout. Moreover, the Potency entry in [11], in experiment [12] and in experiment [13] was “inactive” in each case.

In the case of `CC[C@H]1OC(=O)[C@H](C)[C@@H](O[C@H]2C[C@@](C)(OC)[C@@H](O)[C@H](C)O2)[C@H](C)[C@@H](O[C@@H]2O[C@H](C)C[C@H](N(C)C)[C@@H]2O)[C@](C)(OC)C[C@@H](C)C(=O)[C@H](C)[C@@H](O)[C@]1(C)O`, the Potency entry in experiment [1], in experiment [2], in experiment [3], in experiment [4], in [5] and in experiment [6] was “inactive” throughout. For the same compound, the Potency entry in experiment [7], in [8], in experiment [9], in [10], in experiment [11] and in experiment [12] was “inactive” in each case.

`O=c1ccn([C@@H]2O[C@H](CO)[C@H](O)[C@@H]2F)c(=O)[nH]1`: the Potency in experiment [1] is 23500 nM (active); in experiment [16], 9610 nM (active). Besides, the Potency result in experiment [2], in experiment [3], in experiment [4], in experiment [5], in experiment [14] and in experiment [6] was “inactive” in each case. Moreover, the Potency result in experiment [7], in experiment [8] and in experiment [10] was “inactive” each time.

As for `COC[C@H](NC(=O)c1cnc(C)s1)C(=O)N[C@@H](COC)C(=O)N[C@@H](Cc1ccccc1)C(=O)[C@@]1(C)CO1`, the Potency in experiment [1] was 93.5 nM (active); in [2] it was 273 nM (active); in [3], 83.3 nM (active); in experiment [4], 372 nM (active); in experiment [5] it was 662 nM (active); in experiment [16], 541 nM (active). In addition, the Potency was 132 nM (active) in experiment [14]; 132 nM (active) in experiment [6]; 432 nM (active) in [7]; 187 nM (active) in [8]; 193 nM (active) in experiment [15]; 166 nM (active) in experiment [9]. The Potency in experiment [10] is 235 nM (active); in [11], 935 nM (active); in experiment [12], 1660 nM (active); in [13], 296 nM (active); in experiment [17] it was 165 nM (active); in experiment [18], 36.9 nM (active).

Take `Cc1ccc([N+](=O)[O-])cc1S(=O)(=O)N(C)N=Cc1cnc2ccc(Br)cn12`: the Potency is 7.4 nM (active) in [1]; 38.5 nM (active) in [2]; 935 nM (active) in [3]; 118 nM (active) in [4]; 187 nM (active) in [5]; 10.8 nM (active) in experiment [16]. The Potency is 4.2 nM (active) in experiment [14]; 8.3 nM (active) in experiment [6]; 34.3 nM (active) in experiment [7]; 148 nM (active) in [8]; 30.6 nM (active) in experiment [15]; 74.3 nM (active) in [9]. Also, the Potency in experiment [10] is 18700 nM (active); in experiment [19], 165 nM (active); in experiment [17], 293 nM (active); in experiment [18], 1040 nM (active). The Potency result in experiment [11] and in experiment [12] was “inactive” each time.

For the compound `NC1=N[C@H]2[C@H](CS[C@H]2CCCCC(=O)O)N1`, the Potency result in experiment [1], in experiment [20], in [5], in [16], in [14] and in experiment [6] was “inactive” in each case. Moreover, the Potency entry in [7], in experiment [8], in experiment [15], in experiment [9], in experiment [10] and in [11] was “inactive” throughout. The Potency result in experiment [12] and in experiment [13] was “inactive” each time.

Consider `C[C@H](NC(=O)C(C#N)=Cc1cccc(Br)n1)c1ccccc1`, for which the Potency in [1] is 14800 nM (active); in experiment [20] it was 11800 nM (active); in [3], 7430 nM (active); in experiment [14] it was 16600 nM (active); in experiment [6], 16600 nM (active); in [9], 33200 nM (active). Moreover, the Potency in [12] and in experiment [13] was 23500 nM (active) in each case. The Potency result in [11] is “inactive”.

Take `CC[C@H](CC[C@@H](C)[C@H]1CC[C@H]2[C@@H]3CC=C4C[C@@H](O)CC[C@]4(C)[C@@H]3CC[C@]12C)C(C)C`: the Potency result in experiment [1], in experiment [2], in experiment [3], in experiment [4], in experiment [5] and in experiment [6] was “inactive” each time. In addition, the Potency result in [7], in [8], in experiment [15], in experiment [9], in experiment [10] and in [11] was “inactive” in each case. Besides, the Potency result in experiment [12] is “inactive”.

Consider `COc1cc(CCc2cc(NC(=O)c3ccc(N4C[C@@H](C)N[C@@H](C)C4)cc3)n[nH]2)cc(OC)c1`, for which the Potency in [1] was 14800 nM (active); in experiment [2], 27300 nM (active); in experiment [3], 14800 nM (active); in [4], 23500 nM (active); in [5], 5900 nM (active); in experiment [16] it was 6070 nM (active). The Potency is 4180 nM (active) in [6]; 27300 nM (active) in experiment [7]; 5900 nM (active) in experiment [8]; 16600 nM (active) in [9]; 33200 nM (active) in experiment [11]; 18700 nM (active) in [12]. For the same compound, in experiment [13], the Potency is 5900 nM (active).
